Screening data (PubChem BioAssay)
esBAF inh = blocks esBAF chromatin remodeling in mouse ES cells. AID 602393. 350,000 tested, 2% active. Bmi1-luciferase knock-in reporter, 24 h; 100% = twice the neutral-well signal. reporter increase, % at 12.5 µM; in the data active = activation above about 40%; inconclusive = no clear call, values can overlap the other calls;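 also: a rise in the Bmi1 reporter signal indicates esBAF inhibition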
GAA850 FXN act = frataxin GAA850 promoter activation; AID 540364; HEK293 lucGAA850 FXN promoter luciferase reporter, 24 h; percent of 10 µM SAHA response; 360,000 tested, 0.56% active; activation, % at 6 µM;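 active = activation above the average of all compounds screened plus 3 SD, cutoff fixed separately per campaign, cut at about 7.5% in these data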
C2C12 statin = suppression of simvastatin myotoxicity; C2C12 myotubes + simvastatin, ATP luminescence, 48 h; scaled: DMSO 0, geranylgeraniol control 100; rescue of ATP level, % at 7.49 µM; 330,000 tested, 0.78% active; AID 602340;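 active = mean ATP rescue above about 67%, or every replicate alone reaching that limit, limit read from the data, passing the limit was not always enough; inconclusive = no clear call, values can overlap the other calls; inactive = mean under the limit and some replicate under it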;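 also: myotubes were challenged with 10 µM simvastatin during compound exposure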
Wnt bcat act = Wnt/beta-catenin pathway activation. AID 743398. activation, % at 9.35 µM. 300,000 tested, 1.2% active. Wnt/beta-catenin reporter cell assay, activator, plate reader; in the data active = activation above about 30%, passing the limit was not always enough; inconclusive = no clear call, values can overlap the other calls
MITF TRPM1 HTS = MITF TRPM1 promoter activation in melanoma cells | SK-MEL-5 TRPM1-promoter luciferase, 24 h; % of positive control, neutral wells = 0 | activation, % at 12.5 µM | 300,000 tested, 0.75% active;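 active = mean activation of at least 80% with every replicate also reaching 80%; inconclusive = mean reaches 80% but some replicate falls short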
Large screens that a line does not name were inactive. A selection: hits, their analogues and other compounds. The true share with any hit is near 3.3%.

O=C(CSc1nnc(-c2ccc(O)cc2)o1)Nc1ccccc1	Wnt bcat act 34
CCOc1ccc(NC(=O)CCCCn2c(=O)[nH]c3ccsc3c2=O)cc1	Wnt bcat act 37
COc1ccc(-c2noc(C3CCCN(C(=O)c4ccccc4)C3)n2)cc1 (configuration not stated)	esBAF inh 42
CCOC(=O)C1CCCN(C(=O)CSCc2ccccc2)C1 (configuration not stated)	esBAF inh 48.1
Cn1c(/C(C#N)=C(\O)c2ccc(Br)s2)nc2ccccc21	esBAF inh 47.3
O=C(NCCc1ccc(F)cc1)c1cccc(NC(=O)c2ccccc2)c1	esBAF inh 65
Cc1cc(=O)oc2cc(NC(=O)c3ccccc3C(=O)O)ccc12	none
CN1CCN(C(=O)C[C@H]2C[C@@H]3c4cc(NC(=O)C5CCOCC5)ccc4O[C@@H]3[C@@H](CO)O2)CC1	none (no result: GAA850 FXN act, Wnt bcat act, MITF TRPM1 HTS)
O=C(NCc1ccco1)C1Cc2ccccc2CN1S(=O)(=O)c1ccccc1F (configuration not stated)	C2C12 statin 67
C[C@@H]1CN([C@H](C)CO)S(=O)(=O)c2ccc(C3=CCCC3)cc2O[C@H]1CN(C)C(=O)c1cnccn1	none (no result: GAA850 FXN act, Wnt bcat act, MITF TRPM1 HTS)
COC(=O)c1c(C(=O)OC)c2cc(C)ccn2c1Cl	C2C12 statin 101 (no result: Wnt bcat act)
CCCCC(=O)NNC(=S)NC(=O)CCC	C2C12 statin 112 (no result: Wnt bcat act)
COc1cccc(/C=C2/SC(=O)N(C)C2=O)c1OCc1ccc(C(=O)O)cc1	none (no result: esBAF inh, C2C12 statin)
CCn1c(/C=C/c2c[nH]c3ccccc23)nc2ccccc2c1=O	MITF TRPM1 HTS 114 (no result: esBAF inh, C2C12 statin)
Oc1ccccc1C1=Nc2nc3ccccc3n2C(c2ccccc2)C1 (configuration not stated)	esBAF inh 48.8 (no result: Wnt bcat act)
CSc1nc(N)nc(SCC(=O)OC(C)C)c1C#N	none (no result: MITF TRPM1 HTS)
C[C@H]1CN([C@@H](C)CO)C(=O)Cc2cc(NS(C)(=O)=O)ccc2O[C@@H]1CN(C)Cc1ccc(Cl)c(Cl)c1	none
C[C@H]1CN([C@@H](C)CO)S(=O)(=O)c2ccc(-c3ccncc3)cc2O[C@@H]1CN(C)C(=O)c1ccc2c(c1)OCO2	none (no result: GAA850 FXN act, Wnt bcat act, MITF TRPM1 HTS)
N#Cc1c(/N=C/c2ccc(-c3ccccc3C(=O)O)o2)sc2c1CCCC2	esBAF inh 57.1
COc1ccc2cc(-c3ccn[nH]3)ccc2c1	Wnt bcat act 35.3
O=C(NCC1CCCCC1)[C@@H]1[C@@H](CO)[C@@H]2Cn3c(ccc(-c4ccccc4F)c3=O)[C@H]1N2	none (no result: GAA850 FXN act, Wnt bcat act, MITF TRPM1 HTS)
CN1C(=O)c2cc(NC(=O)C3CCCCC3)ccc2OC[C@@H]2O[C@H](CC(=O)NC3CCCC3)CC[C@H]21	none (no result: GAA850 FXN act, Wnt bcat act, MITF TRPM1 HTS)
C[C@@H]1CN([C@H](C)CO)S(=O)(=O)c2ccc(-c3cncnc3)cc2O[C@@H]1CN(C)C(=O)C1CCC1	none (no result: GAA850 FXN act, Wnt bcat act, MITF TRPM1 HTS)
CCCNC(=O)c1cc2ccccc2c(=O)o1	none (no result: esBAF inh, C2C12 statin)
C/C(=N/NC(=O)c1ccco1)c1ccc(NC(=O)c2ccc(F)cc2)cc1	esBAF inh 89, Wnt bcat act 48
COc1ccc(CC(=O)Nc2ccc(-c3cn4ccc(C)cc4n3)cc2)cc1	esBAF inh 58 (no result: Wnt bcat act)
Clc1ccc(-n2nnc(-c3cccnc3)n2)cc1Cl	esBAF inh 82.6, Wnt bcat act 32.2
CCc1c(C)nc(SCC(=O)c2cccs2)c(C#N)c1C	esBAF inh 54.0 (no result: Wnt bcat act)
Cc1cccc(OCCN2C(=O)c3ccccc3C2=O)c1	none (no result: esBAF inh, C2C12 statin)
C[C@@H]1CCCCO[C@@H](CN(C)S(=O)(=O)c2cn(C)cn2)[C@@H](C)CN([C@H](C)CO)C(=O)c2cc(NC(=O)c3ccccc3)ccc2O1	none (no result: GAA850 FXN act, C2C12 statin, Wnt bcat act, MITF TRPM1 HTS)
COc1ccc(/C=C/C(=O)c2ccccc2)cc1COc1ccc(F)cc1	none (no result: esBAF inh, C2C12 statin)
O=C(O)c1ccc(COc2ccc3c(c2)CCC3)cc1	Wnt bcat act 33.0 (no result: esBAF inh, C2C12 statin)
C[C@H]1CCCCO[C@@H](CN(C)CC2CCCCC2)[C@@H](C)CN([C@@H](C)CO)C(=O)c2cc(NC(=O)CCCN(C)C)ccc2O1	none (no result: GAA850 FXN act, Wnt bcat act, MITF TRPM1 HTS)
NNC(=O)c1ccc(COc2ccc3c(c2)CCC3)cc1	none (no result: esBAF inh, C2C12 statin)
Cc1cc(O)c(N=Nc2ccc(C(=O)O)cc2)cc1C	esBAF inh 67.2
Cc1cccc(OCCCn2c(=O)sc3ccccc32)c1	esBAF inh 54 (no result: Wnt bcat act)
COc1ccc(C(=O)Nc2ccc3c(c2)OC[C@@H](C)N(C(=O)C2CC2)C[C@@H](C)[C@H](OC)CN(C)C3=O)cc1	none (no result: GAA850 FXN act, Wnt bcat act, MITF TRPM1 HTS)
C=CCN1N=C(/C=C/c2ccc(C)cc2)CCC1=O	esBAF inh 55.8
COc1cc(C)ccc1OCc1cc(C(=O)NC2CCOCC2)no1	esBAF inh 47 (no result: MITF TRPM1 HTS)
Cc1ccc(NC(=O)C(=O)NCCCN2CCCC2=O)cc1	Wnt bcat act 43 (no result: esBAF inh, C2C12 statin)
CO[C@H]1CN(C)C(=O)c2ccc(NC(=O)Nc3cccc(F)c3)cc2OC[C@@H](C)N(C(=O)C2CC2)C[C@H]1C	none (no result: GAA850 FXN act, Wnt bcat act, MITF TRPM1 HTS)
CCCC(=O)Nc1ccc2c(c1)OC[C@H](C)N(Cc1ccccc1F)C[C@H](C)[C@@H](OC)CN(C)C2=O	none (no result: GAA850 FXN act, Wnt bcat act, MITF TRPM1 HTS)
COc1ccc(/C=C/C(=O)c2cc3c(cc2N)OCO3)cc1	Wnt bcat act 51.5 (no result: esBAF inh, C2C12 statin)
C/C(=N\NC(=O)c1cc(Br)ccc1O)c1cccs1	Wnt bcat act inconclusive, MITF TRPM1 HTS 80.6
CCS(=O)(=O)NCC[C@H]1CC[C@H](NC(=O)Cc2ccccn2)[C@@H](CO)O1	none (no result: GAA850 FXN act, Wnt bcat act, MITF TRPM1 HTS)
O=C1/C(=C/c2cccs2)CCC/C1=C\c1cccs1	esBAF inh 60.1, Wnt bcat act 36.4
Cc1ccc2cc3cc(C(=O)N4CCCCC4C)oc3nc2c1 (configuration not stated)	esBAF inh 50 (no result: Wnt bcat act)
C[C@H]1CN([C@@H](C)CO)C(=O)c2cc(NC(=O)Cn3cnnn3)ccc2O[C@H]1CN(C)Cc1ccc(-c2ccccc2)cc1	none (no result: GAA850 FXN act, Wnt bcat act, MITF TRPM1 HTS)
O=C(NCC[C@H]1CC[C@@H](NS(=O)(=O)c2cccc(F)c2)[C@H](CO)O1)C1CCC1	none (no result: GAA850 FXN act, Wnt bcat act, MITF TRPM1 HTS)
CCOC(=O)C1=C(CP(=O)(c2ccccc2)c2ccccc2)NC(=O)NC1c1ccc(Cl)cc1 (configuration not stated)	none
CN(C)Cc1cn(CC[C@@H]2CC[C@H](N)[C@H](CO)O2)nn1	none (no result: GAA850 FXN act, Wnt bcat act, MITF TRPM1 HTS)
Cc1ccccc1NC(=O)Nc1ccc2c(c1)C(=O)N(C)[C@H]1CC[C@@H](CC(=O)O)O[C@@H]1CO2	none (no result: GAA850 FXN act, Wnt bcat act, MITF TRPM1 HTS)
C[C@@H]1CCCCO[C@@H](CN(C)Cc2ccc(C(=O)O)cc2)[C@H](C)CN([C@@H](C)CO)C(=O)c2cc(NS(=O)(=O)c3cn(C)cn3)ccc2O1	none (no result: GAA850 FXN act, C2C12 statin, Wnt bcat act, MITF TRPM1 HTS)
COc1ccc(C(=O)NCc2ccc(-c3nc4ccccc4s3)cc2)cc1OC	esBAF inh 47 (no result: C2C12 statin)
Cn1ccsc1=NC(=O)c1cccc(OC(F)F)c1	esBAF inh 52.5
Nc1[nH]n(-c2ccccc2)c(=O)c1N=Nc1ccccc1	esBAF inh 53.9, Wnt bcat act 55.0
COc1ccc(C)cc1NC(=O)CNC(=O)c1sc2ccccc2c1Cl	none
O=c1[nH]cnc2c1c(-c1ccccc1)cn2-c1ccc(Br)cc1	none (no result: esBAF inh, C2C12 statin)
C=CCOn1c(-n2nc(C)cc2C)nc2ccccc2c1=O	none
O=C(C[C@@H]1C[C@H]2c3cc(NC(=O)NC4CCCCC4)ccc3O[C@H]2[C@@H](CO)O1)NCc1ccncc1	none (no result: GAA850 FXN act, Wnt bcat act, MITF TRPM1 HTS)
